SMILES strings stand for the structures. Records with an inconclusive call do not appear. Entries that show only a call come without a potency. Activity calls are given as the source filed them. Calls follow the shape of the dose curve; as a rule, active = well fitted curve in the direction sought with a large enough effect; inconclusive = small, poorly fitted or top-dose-only effect, or another doubt; inactive = no such curve, though single readings can be large or run the other way.

This experiment deals with Metallo-beta-lactamase type 2 (Klebsiella pneumoniae) (UniProt C7C422). In words: qHTS to identify inhibitors of the New Delhi Metallo-beta-lactamase (NDM): assay validation screen against the NCATS LOPAC Collection (AID 1794843).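 Also: nitrocefin turnover by NDM-1 measured as 485 nm absorbance at plateau.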 The following applies: NDM-1 enzyme, nitrocefin hydrolysis, absorbance 485 nm; series mostly up to 38.4 µM. An outline of the steps: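 NDM-1 at 2 nM final in 50 mM HEPES pH 7.0, 1 uM ZnSO4, 0.01% Tween20, preincubated with LOPAC compounds pinned in DMSO; 50 uM nitrocefin (stock) added. Hydrolysis read as absorbance at 485 nm in the plateau phase.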
Sequence of Metallo-beta-lactamase type 2 (Klebsiella pneumoniae) (C7C422 whole entry, looked up): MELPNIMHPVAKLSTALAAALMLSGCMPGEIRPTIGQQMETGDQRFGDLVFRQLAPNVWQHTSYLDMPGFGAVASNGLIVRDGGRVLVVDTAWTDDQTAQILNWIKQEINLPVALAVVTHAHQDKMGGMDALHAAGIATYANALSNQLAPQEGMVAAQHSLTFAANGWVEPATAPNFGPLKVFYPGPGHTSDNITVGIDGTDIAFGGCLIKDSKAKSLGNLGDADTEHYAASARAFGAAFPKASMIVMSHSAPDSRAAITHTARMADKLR
(In qHTS, concentration-response curves come from the screen itself.)
In the case of `C#CC(N)CCC(=O)O` (stereo unspecified), the Potency result was “inactive”.

On to `COc1ccc(CCN(C)CCc2ccc(OC)c(OC)c2)cc1OC`, for which the Potency result is “inactive”.

`NCCCCN`: the Potency result was “inactive”.

In the case of `c1ccc(C(NCCNC(c2ccccc2)c2ccccc2)c2ccccc2)cc1`, the Potency result is “inactive”.

Turning to `O=C1C2C=CC=CC2=NC(=S)N1CCN1CCC(=C(c2ccc(F)cc2)c2ccc(F)cc2)CC1` (stereo unspecified), the Potency entry is “inactive”.

In the case of `N#Cc1cc2nc(O)c(O)nc2cc1[N+](=O)[O-]`, the Potency entry was “inactive”.

Take `CCCOC(=O)c1c(-c2ccccc2)nc(CC)c(C(=O)SCC)c1CCC`: the Potency result was “inactive”.

As to `Cc1nc2n(c(=O)c1CCN1CCC(c3noc4cc(F)ccc34)CC1)CCCC2O` (stereo unspecified), the Potency result was “inactive”.

On to `COc1ccc(-c2ccc(N)[n+](CCCC(=O)O)n2)cc1`, for which the Potency result was “inactive”.

`CNc1cc(NS(=O)(=O)c2ccc(N)cc2)nc(NC)n1`: the Potency entry is “inactive”.

Consider `Nc1nc2c(cnn2CCc2ccccc2)c2nc(-c3ccco3)nn12`, for which the Potency entry was “inactive”.

Turning to `Cn1c(=O)[nH]c2ncn(C)c2c1=O`, the Potency entry is “inactive”.

With `O=C(O)C1CN(CCCP(=O)(O)O)CCN1` (stereo unspecified), the Potency result was “inactive”.

Consider `N[C@@H](Cc1c[nH]c2ccccc12)C(=O)O`, for which the Potency result was “inactive”.

For the compound `NCC(O)(CS(=O)(=O)O)c1ccc(Cl)cc1` (stereo unspecified), the Potency result is “inactive”.

For the compound `O=C(O)c1cc(=O)cc(C(=O)O)[nH]1`, the Potency entry is “inactive”.

Turning to `Cc1cc2c(cc1Cl)N(C(=O)Nc1ccnc3ccccc13)CC2`, the Potency result was “inactive”.

Regarding `Cn1cc(C(F)(F)F)nc1-c1ccc(OCC(O)CNCCOc2ccc(O)c(C(N)=O)c2)cc1` (stereo unspecified), the Potency result is “inactive”.

For the compound `CCN(c1nc(N)c(C(=O)N=C(N)N)nc1Cl)C(C)C`, the Potency entry is “inactive”.

Regarding `CCCCOc1cc(CC2CNC(=O)N2)ccc1OC` (stereo unspecified), the Potency entry is “inactive”.

For the compound `N[C@H](C(=O)O)[C@H](O)C(=O)O`, the Potency entry was “inactive”.

(Values after PubChem BioAssay (NCATS).)
